Source: ChEMBL document CHEMBL3988442, “University of Dundee, Small-Polar-MMV Screening Library” (2021)
For some of these results: Measured potencies and affinities stand elsewhere.

Columns and labels:
Design in all cases: scale not given: direction of the effect not stated beside the values
[1] = target: Protein translocase subunit SecA (Escherichia coli (strain K12)) (UniProt P10408); assay: Assay to Identify E. coli SecA ATPase Inhibitors; assay type: functional; conditions: 30 µM
[2] = target: T1, Ubiquitin-activating enzyme e1, putative (Leishmania donovani (strain BPK282A1)) (UniProt E9BSI1); assay: Leishmania donovani Ubiquitin Activating Enzyme (LdE1); assay type: functional; conditions: 30 µM
T1 sequence (whole entry): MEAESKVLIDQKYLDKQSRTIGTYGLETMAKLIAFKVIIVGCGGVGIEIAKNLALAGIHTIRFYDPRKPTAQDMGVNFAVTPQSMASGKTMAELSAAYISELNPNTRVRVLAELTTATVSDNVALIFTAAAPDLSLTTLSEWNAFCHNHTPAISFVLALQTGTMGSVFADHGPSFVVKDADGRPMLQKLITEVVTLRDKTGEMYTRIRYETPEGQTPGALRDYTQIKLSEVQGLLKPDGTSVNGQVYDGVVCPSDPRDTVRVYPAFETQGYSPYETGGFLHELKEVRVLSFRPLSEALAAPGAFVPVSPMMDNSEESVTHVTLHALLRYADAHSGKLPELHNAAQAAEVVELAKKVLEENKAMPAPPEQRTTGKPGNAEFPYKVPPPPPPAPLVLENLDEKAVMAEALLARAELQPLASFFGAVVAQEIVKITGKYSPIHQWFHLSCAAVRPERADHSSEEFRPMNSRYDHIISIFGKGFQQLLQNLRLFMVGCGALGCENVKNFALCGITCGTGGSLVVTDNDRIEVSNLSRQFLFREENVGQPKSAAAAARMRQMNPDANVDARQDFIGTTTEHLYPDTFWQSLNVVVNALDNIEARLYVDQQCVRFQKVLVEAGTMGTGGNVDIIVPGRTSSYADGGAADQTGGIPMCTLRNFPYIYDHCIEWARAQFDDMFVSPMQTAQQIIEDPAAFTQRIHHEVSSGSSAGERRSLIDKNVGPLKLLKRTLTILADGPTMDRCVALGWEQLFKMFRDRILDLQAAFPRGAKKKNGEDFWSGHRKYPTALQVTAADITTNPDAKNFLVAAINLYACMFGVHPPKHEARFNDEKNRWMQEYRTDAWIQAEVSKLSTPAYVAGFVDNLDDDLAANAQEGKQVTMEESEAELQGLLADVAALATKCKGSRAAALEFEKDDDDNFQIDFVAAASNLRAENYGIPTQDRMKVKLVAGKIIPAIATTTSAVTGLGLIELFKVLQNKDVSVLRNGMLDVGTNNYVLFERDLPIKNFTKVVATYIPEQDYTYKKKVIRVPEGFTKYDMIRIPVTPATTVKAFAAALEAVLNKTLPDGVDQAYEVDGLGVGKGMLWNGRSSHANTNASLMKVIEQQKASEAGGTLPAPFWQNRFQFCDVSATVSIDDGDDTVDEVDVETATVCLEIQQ

[3] = target: AMP-activated protein kinase, AMPK (Homo sapiens) (UniProt P54646+O43741+P54619+Q9UGJ0+Q9Y478+Q13131+Q9UGI9); assay: AMP-dependent Kinase enzyme assay. An in vitro enzyme assay that detects ADP turnover that is directly proportional to AMPK activity. This uses naive AMPK that is activated during the assay with MK-8722; assay type: functional; conditions: 30 µM
[4] = target: Sialic acid-binding Ig-like lectin 9 (Homo sapiens) (UniProt Q9Y336); assay: Hs-Siglec9 ALPHAscreen SOP 20170721; conditions: 10 µM
[5] = tested on: Trypanosoma cruzi; assay: Trypanosoma cruzi phosphomannomutase and mannose-1-phosphate guanylyltransferase assay; assay type: functional; conditions: 10 µM
[6] = target: T2, Arginase-2, mitochondrial (Homo sapiens) (UniProt P78540); assay: in vitro enzyme assay to detect the production of urea directly proportional to the activity of Arginase II; assay type: functional; conditions: 33.3 µM; note: in the data most compounds retested in dose-response had high values
T2 sequence (whole entry): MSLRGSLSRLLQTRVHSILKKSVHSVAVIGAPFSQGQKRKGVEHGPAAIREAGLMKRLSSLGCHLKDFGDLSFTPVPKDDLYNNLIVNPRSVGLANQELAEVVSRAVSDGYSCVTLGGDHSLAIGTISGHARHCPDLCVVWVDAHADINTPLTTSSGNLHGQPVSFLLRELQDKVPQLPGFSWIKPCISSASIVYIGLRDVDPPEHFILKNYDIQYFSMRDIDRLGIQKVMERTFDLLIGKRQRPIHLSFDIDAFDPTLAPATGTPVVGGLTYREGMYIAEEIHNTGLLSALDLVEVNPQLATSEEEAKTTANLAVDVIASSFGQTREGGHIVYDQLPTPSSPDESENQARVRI

[7] = target: T3, Proteasome subunit beta (Trypanosoma cruzi) (UniProt O96673); assay: Trypanosoma cruzi proteasome chymotrypsin-like activity (TcProtChymo) assay.; note: in the data most compounds retested in dose-response had high values; assay type: functional; conditions: 9.37 µM
T3 sequence (whole entry): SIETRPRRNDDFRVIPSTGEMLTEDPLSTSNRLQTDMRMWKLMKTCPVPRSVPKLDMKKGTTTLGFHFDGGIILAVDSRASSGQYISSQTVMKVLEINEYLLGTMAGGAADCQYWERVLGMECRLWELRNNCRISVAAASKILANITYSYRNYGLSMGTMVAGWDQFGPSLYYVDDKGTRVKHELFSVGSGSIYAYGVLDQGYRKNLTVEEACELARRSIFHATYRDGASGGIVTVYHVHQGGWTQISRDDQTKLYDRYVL

[8] = species on record: Homo sapiens; assay: To identify inhibition of the IFN signalling (Jak-Stat) pathway via expression of an eGFP reporter gene under the control of an IFN-stimulated response element (ISRE) containing MxA promoter.; assay type: functional; conditions: 30 µM
[9] = target: T4, Tyrosyl-tRNA synthetase, putative (Trypanosoma cruzi (strain CL Brener)) (UniProt Q4DSP6); assay: Trypanosoma cruzi tyrosyl tRNA synthetase (TcYRS) _High Tyrosine SOP; assay type: functional; conditions: 30 µM; note: in the data most compounds retested in dose-response had high values
T4 sequence (whole entry): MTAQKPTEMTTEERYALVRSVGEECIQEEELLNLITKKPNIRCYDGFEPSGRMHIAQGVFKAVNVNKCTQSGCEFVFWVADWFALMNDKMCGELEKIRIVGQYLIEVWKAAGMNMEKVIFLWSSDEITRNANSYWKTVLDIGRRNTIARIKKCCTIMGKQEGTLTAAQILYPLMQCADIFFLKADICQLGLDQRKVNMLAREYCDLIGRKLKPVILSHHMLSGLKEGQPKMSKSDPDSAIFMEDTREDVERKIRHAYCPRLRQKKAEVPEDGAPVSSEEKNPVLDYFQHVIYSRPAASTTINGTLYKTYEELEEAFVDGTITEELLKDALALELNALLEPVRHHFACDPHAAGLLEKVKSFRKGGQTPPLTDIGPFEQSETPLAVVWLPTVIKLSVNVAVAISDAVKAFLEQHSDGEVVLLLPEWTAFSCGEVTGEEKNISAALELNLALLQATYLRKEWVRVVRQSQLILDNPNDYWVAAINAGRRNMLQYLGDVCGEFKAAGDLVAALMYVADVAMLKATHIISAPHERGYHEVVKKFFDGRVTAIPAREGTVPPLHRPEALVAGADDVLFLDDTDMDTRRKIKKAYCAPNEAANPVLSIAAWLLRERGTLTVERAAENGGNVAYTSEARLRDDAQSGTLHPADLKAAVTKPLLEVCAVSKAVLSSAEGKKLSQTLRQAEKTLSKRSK

[10] = target: T4, Tyrosyl-tRNA synthetase, putative (Trypanosoma cruzi (strain CL Brener)); assay: Trypanosoma cruzi tyrosyl tRNA synthetase (TcYRS) SOP; assay type: functional; conditions: 30 µM
[11] = target: Chromo domain-containing protein 1 (Saccharomyces cerevisiae (strain ATCC 204508 / S288c) (Baker's yeast)) (UniProt P32657); assay: ScCHD-1 Enzyme Inhibition Assay; assay type: functional; conditions: 30 µM; note: in the data most compounds retested in dose-response had high values
Sequence of Chromo domain-containing protein 1 (Saccharomyces cerevisiae (strain ATCC 204508 / S288c) (Baker's yeast)) (P32657 whole entry, the tested form may be a part): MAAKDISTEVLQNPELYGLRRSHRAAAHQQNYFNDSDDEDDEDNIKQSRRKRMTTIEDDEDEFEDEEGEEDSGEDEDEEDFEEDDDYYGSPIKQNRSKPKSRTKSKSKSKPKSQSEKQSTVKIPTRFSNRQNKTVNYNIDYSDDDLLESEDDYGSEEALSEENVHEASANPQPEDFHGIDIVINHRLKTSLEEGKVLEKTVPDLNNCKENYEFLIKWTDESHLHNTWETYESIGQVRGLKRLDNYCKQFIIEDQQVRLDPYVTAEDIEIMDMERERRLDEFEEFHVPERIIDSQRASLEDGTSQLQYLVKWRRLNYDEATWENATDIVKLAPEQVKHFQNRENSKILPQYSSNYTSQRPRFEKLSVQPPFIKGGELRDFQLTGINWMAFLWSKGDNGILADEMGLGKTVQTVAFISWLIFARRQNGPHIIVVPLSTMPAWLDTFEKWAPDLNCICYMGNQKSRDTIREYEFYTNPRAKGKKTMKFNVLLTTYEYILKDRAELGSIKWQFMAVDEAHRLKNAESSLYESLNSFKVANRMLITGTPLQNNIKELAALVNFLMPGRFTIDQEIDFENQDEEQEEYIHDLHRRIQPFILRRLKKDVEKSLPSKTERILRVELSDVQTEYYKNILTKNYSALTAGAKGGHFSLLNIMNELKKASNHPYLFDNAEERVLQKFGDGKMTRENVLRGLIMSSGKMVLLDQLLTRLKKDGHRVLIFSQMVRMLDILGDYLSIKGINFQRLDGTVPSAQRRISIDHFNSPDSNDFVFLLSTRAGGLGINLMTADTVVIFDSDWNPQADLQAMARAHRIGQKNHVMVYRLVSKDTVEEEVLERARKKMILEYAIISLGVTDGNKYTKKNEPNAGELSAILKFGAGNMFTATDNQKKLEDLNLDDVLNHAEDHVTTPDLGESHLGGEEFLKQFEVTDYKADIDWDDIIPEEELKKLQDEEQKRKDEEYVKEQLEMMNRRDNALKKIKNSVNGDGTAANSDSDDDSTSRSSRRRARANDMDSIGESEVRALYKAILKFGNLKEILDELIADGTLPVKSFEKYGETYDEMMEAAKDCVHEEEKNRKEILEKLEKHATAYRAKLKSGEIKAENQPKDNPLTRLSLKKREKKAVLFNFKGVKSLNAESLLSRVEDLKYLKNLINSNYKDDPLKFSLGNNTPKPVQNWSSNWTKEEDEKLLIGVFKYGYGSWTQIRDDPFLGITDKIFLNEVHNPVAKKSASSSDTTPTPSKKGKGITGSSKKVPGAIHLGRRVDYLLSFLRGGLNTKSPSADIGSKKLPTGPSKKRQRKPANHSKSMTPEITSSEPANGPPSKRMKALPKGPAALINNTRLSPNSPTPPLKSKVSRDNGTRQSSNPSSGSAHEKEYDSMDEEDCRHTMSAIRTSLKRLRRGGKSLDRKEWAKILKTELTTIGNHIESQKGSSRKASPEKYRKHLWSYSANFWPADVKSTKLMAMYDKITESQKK

Sequence of Sialic acid-binding Ig-like lectin 9 (Homo sapiens) (Q9Y336 whole entry): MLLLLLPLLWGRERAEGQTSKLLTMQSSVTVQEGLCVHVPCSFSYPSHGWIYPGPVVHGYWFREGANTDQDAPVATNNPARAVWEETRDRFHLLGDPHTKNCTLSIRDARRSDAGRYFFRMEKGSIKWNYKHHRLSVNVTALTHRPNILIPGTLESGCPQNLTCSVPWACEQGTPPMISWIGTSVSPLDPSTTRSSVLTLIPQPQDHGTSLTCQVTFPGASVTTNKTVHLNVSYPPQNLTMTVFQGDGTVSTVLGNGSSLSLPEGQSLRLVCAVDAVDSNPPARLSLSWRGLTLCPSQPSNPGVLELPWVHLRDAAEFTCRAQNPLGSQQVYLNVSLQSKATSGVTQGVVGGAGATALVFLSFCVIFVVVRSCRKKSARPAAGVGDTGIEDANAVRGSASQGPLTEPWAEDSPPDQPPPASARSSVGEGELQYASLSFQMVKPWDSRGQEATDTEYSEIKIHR
Sequence of Protein translocase subunit SecA (Escherichia coli (strain K12)) (P10408 whole entry): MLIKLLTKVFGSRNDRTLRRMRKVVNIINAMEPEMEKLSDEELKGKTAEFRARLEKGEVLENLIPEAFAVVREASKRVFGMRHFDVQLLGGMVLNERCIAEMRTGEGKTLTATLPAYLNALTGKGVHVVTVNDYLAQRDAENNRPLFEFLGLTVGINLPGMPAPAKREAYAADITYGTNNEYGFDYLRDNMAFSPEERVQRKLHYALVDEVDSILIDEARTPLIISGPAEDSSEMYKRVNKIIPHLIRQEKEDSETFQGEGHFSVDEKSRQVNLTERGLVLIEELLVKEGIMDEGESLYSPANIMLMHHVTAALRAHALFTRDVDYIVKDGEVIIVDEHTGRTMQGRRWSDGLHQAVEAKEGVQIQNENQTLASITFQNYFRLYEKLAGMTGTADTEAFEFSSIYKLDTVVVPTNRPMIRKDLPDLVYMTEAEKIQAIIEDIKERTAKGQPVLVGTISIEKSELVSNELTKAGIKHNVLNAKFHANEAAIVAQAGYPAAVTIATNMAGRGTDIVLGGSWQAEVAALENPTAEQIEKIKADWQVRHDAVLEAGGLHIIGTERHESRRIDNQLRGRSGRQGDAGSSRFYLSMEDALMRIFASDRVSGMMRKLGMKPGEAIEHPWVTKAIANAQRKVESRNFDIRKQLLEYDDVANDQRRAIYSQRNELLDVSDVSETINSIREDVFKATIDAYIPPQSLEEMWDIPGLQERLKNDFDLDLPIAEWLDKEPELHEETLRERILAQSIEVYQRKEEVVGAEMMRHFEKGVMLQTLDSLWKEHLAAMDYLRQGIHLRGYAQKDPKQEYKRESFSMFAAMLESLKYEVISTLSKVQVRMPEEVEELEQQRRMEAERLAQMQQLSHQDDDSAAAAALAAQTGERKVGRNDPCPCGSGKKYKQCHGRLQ

Row | SMILES | Percent Effect [1] | Percent Effect [2] | Percent Effect [3] | Percent Effect [4] | Percent Effect [5] | Percent Effect [6] | Percent Effect [7] | Percent Effect [8] | Percent Effect [9] | Percent Effect [10] | Percent Effect [11]
1 | Cc1nc(C)n(CC2CN(CC(=O)Nc3nccs3)CCO2)n1 (stereo unspecified) | -0.715% | 1.39% | -0.871% | 15.8% | 3.98% | 10.6% | 7.19% | 20.3% | 5.26% | 10.3% | -1.52%
2 | CN(Cc1cn2c(n1)CN(C(=O)CC1CC1)CC2)Cc1ccco1 | -3.7% | 2.67% | 8.42% | 1.6% | -0.197% | 8.16% | -3.44% | 20.3% | 5.32% | 14.1% | -0.584%
3 | CC(O)CN1CCN(C(=O)c2ccc(Cn3cccn3)cc2)CC1 (stereo unspecified) | -4.02% | 18.9% | -8.57% | 7.3% | 7.08% | -9.22% | 6.67% | 3.34% | 7.39% | 25.9% | -12.3%
4 | O=C(CCCc1ccc(F)cc1)N1C[C@@H](CN2CCOCC2)[C@@H](CO)C1 | -3.25% | 8.22% | -1.01% | -3.8% | -1.57% | 1.82% | 13.7% | -3.47% | 7.53% | 12.5% | -5.62%
5 | Cc1cc(N(C)C)nc(C2(C)CCCN2C(=O)c2cnccn2)n1 (stereo unspecified) | -2.86% | 8% | 5.28% | -5.27% | 7.48% | 2.1% | 11.4% | -1.62% | 1.06% | 8.97% | -2.81%
6 | COc1cc(C(=O)N(C2CC2)C2CC(=O)NC2=O)ccc1C (stereo unspecified) | 0.67% | 12.7% | 4.42% | 4.45% | -7.84% | 8.37% | 1.72% | 24.4% | 4.43% | 11.4% | -4.59%
7 | O=C(CCc1ccsc1)NCC1CCN(c2ccccc2)C1 (stereo unspecified) | 0.538% | -6.94% | -4.41% | -4.12% | -6.51% | 5.3% | 18.4% | 9.93% | 6.32% | 7.69% | -1.39%
8 | CN(C)C(=O)NC1COC2(CCN(Cc3ccccc3)CC2)C1 (stereo unspecified) | -6.16% | 0% | 7.68% | -1.66% | -3.94% | 1.17% | 6.26% | 21.5% | -3.19% | -6.41% | -1.6%
9 | CCC(C)c1noc(C2CCN(C(=O)c3cccnc3)CC2)n1 (stereo unspecified) | -3.05% | 7.79% | 0.731% | 6.36% | -0.0983% | -9.65% | 14.8% | -14.3% | 5.38% | 11.1% | -2.94%
10 | Cc1noc(CN(Cc2ccc3c(c2)OCO3)Cc2ccc(C)o2)n1 | -2.53% | 13.5% | -9.33% | -9.31% | -5.75% | 3.21% | 13.3% | 27.4% | 8.37% | 13.6% | -6.37%
11 | CNC(=O)CN1CCC(NC(=O)N(C)Cc2cc(C)on2)CC1 | -1.81% | 13% | -1.11% | 13.1% | 9.7% | 0.632% | 9.78% | -1.08% | 8.57% | 18.8% | -7.35%
